Experimental data: PubChem BioAssay
Values without a mark were called inactive. The source made the active and inactive calls. Unless noted, no stated cut-off is given here; in the data, active means inhibition above about 28%; inactive means the rest.

Legend:
[1] = StAR promoter reporter inhibitors, counter-screen for LRH-1 inverse agonist project, cell-based, luminescence, high throughput (AID 651611); settings: StAR promoter luciferase reporter counterscreen, at 3.6 µM, active compounds read high
[2] = biological target: Nuclear receptor subfamily 5 group A member 2 (Homo sapiens) (UniProt O00482); experiment: LRH-1 (NR5A2) inverse agonists, retest, confirmation, cell-based, luminescence (AID 651613; in the data active means inhibition above about 42%;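 further: HEK293T cells co-transfected with LRH-1 and StAR promoter luciferase reporter; 0% = vehicle wells and 100% = parental cells lacking receptor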); settings: cell-based LRH-1 luciferase reporter, inverse agonism; at 3.6 µM; active compounds read high
Sequence of Nuclear receptor subfamily 5 group A member 2 (Homo sapiens) (O00482 whole entry, looked up): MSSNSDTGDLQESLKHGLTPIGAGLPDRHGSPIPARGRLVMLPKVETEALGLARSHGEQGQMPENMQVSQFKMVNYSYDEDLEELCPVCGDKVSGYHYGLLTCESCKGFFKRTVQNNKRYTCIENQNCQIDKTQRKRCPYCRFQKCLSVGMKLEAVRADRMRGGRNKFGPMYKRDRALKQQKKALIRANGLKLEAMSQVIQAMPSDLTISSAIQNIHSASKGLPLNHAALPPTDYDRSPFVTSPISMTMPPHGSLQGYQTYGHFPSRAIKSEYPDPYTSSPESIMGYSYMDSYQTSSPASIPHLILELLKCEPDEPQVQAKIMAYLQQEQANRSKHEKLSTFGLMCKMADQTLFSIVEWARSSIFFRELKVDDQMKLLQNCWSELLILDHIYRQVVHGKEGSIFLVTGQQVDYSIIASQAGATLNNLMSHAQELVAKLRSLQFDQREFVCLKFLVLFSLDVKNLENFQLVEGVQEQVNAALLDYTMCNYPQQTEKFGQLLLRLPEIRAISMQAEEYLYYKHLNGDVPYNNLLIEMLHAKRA

[3] = biological target: Steroidogenic factor 1 (Homo sapiens) (UniProt Q13285); experiment: SF1 (NR5A1) inverse agonists, counter-screen for LRH-1 inverse agonist project, cell-based, luminescence, high throughput (AID 651614; in the data active means inhibition above about 44%;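 further: cells cotransfected with StAR promoter reporter and SF1 expression vector; 0% = vehicle on cells with receptor and 100% = vehicle on cells lacking receptor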); settings: cell-based SF1 luciferase reporter, at 3.6 µM, active compounds read high
Sequence of Steroidogenic factor 1 (Homo sapiens) (Q13285 whole entry, looked up, the tested form may be a part): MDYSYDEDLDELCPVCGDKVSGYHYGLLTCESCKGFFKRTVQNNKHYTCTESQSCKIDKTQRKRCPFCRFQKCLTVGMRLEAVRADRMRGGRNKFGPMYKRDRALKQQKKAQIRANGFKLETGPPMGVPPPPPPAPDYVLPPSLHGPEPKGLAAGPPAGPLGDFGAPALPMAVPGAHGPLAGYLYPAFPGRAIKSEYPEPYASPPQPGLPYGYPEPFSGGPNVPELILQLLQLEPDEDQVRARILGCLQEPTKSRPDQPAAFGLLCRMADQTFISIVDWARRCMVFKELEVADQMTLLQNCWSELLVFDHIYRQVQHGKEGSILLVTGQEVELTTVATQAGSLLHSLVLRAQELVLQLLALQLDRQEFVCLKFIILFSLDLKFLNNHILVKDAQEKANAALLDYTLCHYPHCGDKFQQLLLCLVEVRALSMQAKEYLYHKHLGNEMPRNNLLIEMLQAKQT

[4] = VP16 transactivation reporter inhibitors, counter-screen for LRH-1 inverse agonist project, cell-based, luminescence, high throughput (AID 651615; in the data active means inhibition above about 33%); settings: Gal4-VP16 luciferase reporter cells, at 3.6 µM, active compounds read high

| SMILES | inhibition [1] | inhibition [2] | inhibition [3] | inhibition [4] |
| --- | --- | --- | --- | --- |
| COc1ccc(NC(=O)CS(=O)(=O)c2ccc(C)cc2)c(OC)c1 | 17% | 53.1% (active) | 56% (active) | -1.68% |
| COc1ccc(NS(=O)(=O)c2ccc(OCC(=O)N3CCOCC3)cc2)cc1Cl | -8.5% | 35.7% | 34.3% | 6.15% |
| CN(C)c1ccc(NC(=O)CSc2nnc(-c3ccco3)c(-c3ccco3)n2)cc1 | 14.1% | 54.9% (active) | 47.8% (active) | -2.61% |
| CCC(=O)N1CCN(c2ccc(NC(=O)c3ccc([N+](=O)[O-])o3)cc2Cl)CC1 | 13% | 56.2% (active) | 58.2% (active) | -21.9% |
| COC(=O)c1ccc(NC(=O)CN2C(=O)CNC2=O)cc1 | 11.5% | 62.9% (active) | 50.9% (active) | -6.93% |
| Cc1ccc(NC(=O)Cc2nnc(SCC(=O)Nc3ccc(N4CCOCC4)cc3)n2C)cc1 | 6.95% | 59.7% (active) | 51.9% (active) | 12% |
| CCCCNC(=O)COC(=O)c1c2c(nc3ccccc13)/C(=C/c1cccs1)CC2 | 11.2% | 58% (active) | 26.4% | 37.3% (active) |
| Cc1cc(C)c2nc(NC(=O)c3ccc([N+](=O)[O-])o3)sc2c1 | -2.6% | 50.8% (active) | 53.7% (active) | -14.5% |
| Cc1cccc(C)c1NC(=O)C(c1ccc(C(F)(F)F)cc1)n1c(=O)c(-c2cc3ccccc3[nH]2)nc2ccccc21 (centres undefined) | 13.9% | 23.7% | 24.7% | 7.59% |
| CS(=O)(=O)N1CCN(c2ccccc2NC(=O)c2ccc([N+](=O)[O-])o2)CC1 | 11.6% | 57.4% (active) | 55.3% (active) | -20.1% |
| COc1ccc(CCNC(=O)CN2C(=O)NC3(CCCCC3C)C2=O)cc1 (centres undefined) | 3.33% | 66.3% (active) | 66.7% (active) | -17% |
| CN1C(=O)NC(c2ccccc2[N+](=O)[O-])C2=C1CC(C)(C)CC2=O (centres undefined) | 3.55% | 19% | -6.97% | 0.8% |
| COc1ccc(S(=O)(=O)Nc2ccc3c(c2)n(C)c(=O)n3C)cc1F | 19.6% | 46.2% (active) | 52.1% (active) | 7.89% |
| O=C(COC(=O)C1CC(=O)N(Cc2ccccc2)C1)Nc1ccc2c(c1)OCO2 (centres undefined) | 6.45% | 50.9% (active) | 54.8% (active) | -9.97% |
| COc1cccc(C2c3cc4c(cc3OC(N3CCOCC3)C2C)OCO4)c1O (centres undefined) | 11.7% | 51.8% (active) | 45.3% (active) | 21.4% |
| CN(C)c1ccc(C=c2c3ccccc3n3c2c2ccccc2[n+]3C)cc1 | 54.9% (active) | 107% (active) | 90.7% (active) | 91.7% (active) |
| Cn1c(CN2CCN(c3cccc(Cl)c3)CC2)nc2ccccc21 | -11.3% | 23.1% | 36.9% | -12.9% |
| CCOc1ccc(NC(=O)Cn2cc(C(C)=O)c3ccccc32)cc1 | 22.7% | 78.3% (active) | 73.8% (active) | 41.9% (active) |
| C/C(=N\N=C(N)N)c1cc(Cl)ccc1Cl | 26.9% | 102% (active) | 30.1% | 75.8% (active) |
| NC(=O)CC[C@H](NC(=O)c1ccc(F)cc1)C(=O)OCC(=O)Nc1ccc(N2CCOCC2)cc1 | 0.81% | 57.5% (active) | 47.9% (active) | -8.19% |
| C/C(=N\NC(N)=S)c1ccc(-n2ccnc2)cc1 | 10.1% | 60.5% (active) | 53.4% (active) | -13.1% |
| COc1ccc(-c2c(C)nn3c(NC4CCCC4)cc(C)nc23)cc1OC | 25.9% | 62.9% (active) | 54.8% (active) | -3.44% |
| Cc1c(Cl)cccc1NC(=O)CSc1nnc(C)n1CC1CCCO1 (centres undefined) | -4.11% | 38.1% | 14.9% | -6.95% |
| COc1ccc(CCNC(=O)CSc2ccc(NC(C)=O)cc2)cc1OC | 9.56% | 53.8% (active) | 53.4% (active) | -3.78% |
| CCN(CC)c1nc(-c2ccccn2)nc(-c2ccccc2)c1C#N | 11.5% | 53.4% (active) | 55.7% (active) | 13.6% |
| COc1cccc(COC(=O)C2CC(=O)N(Cc3ccco3)C2)c1OC (centres undefined) | 12% | 30.3% | 31% | -7.19% |

| SMILES | inhibition [1] | inhibition [2] | inhibition [3] | inhibition [4] |
| --- | --- | --- | --- | --- |
| O=C(CSc1nnc(Cc2cccs2)n1-c1ccccc1)Nc1ccc2c(c1)OCCO2 | -2.83% | 34.8% | 31.1% | -2.43% |
| Cc1ccc(OCc2nnc(SCC(=O)Nc3ccc4c(c3)OCCO4)n2Cc2ccco2)cc1 | 6.71% | 45.5% (active) | 41.2% | 1.35% |
| Cc1ccc(Cn2cnc3ccccc32)cc1C | 2.29% | 36.2% | 32.6% | 7.91% |
| O=C(C1=C[C@@H](C2CCCCC2)C[C@@H](OCc2ccc(CO)cc2)O1)N1CCN(Cc2ccc3c(c2)OCO3)CC1 | 12% | 46.2% (active) | 40.6% | 4.7% |
| Cc1ccc(C(=O)Nc2sc3c(c2C(=O)O)CCCCC3)o1 | 12.2% | 34.3% | 69.9% (active) | 45.4% (active) |
| COc1cc2oc(-c3ccc(O)cc3)cc(=O)c2c(O)c1OC | 7% | 35.9% | 32.8% | -45.5% |
| CCOc1ccc(CCNC(=O)COC(=O)COc2ccc(Br)cc2)cc1OCC | 4.03% | 49.1% (active) | 56.3% (active) | 4.38% |
| OCC1OC(n2cnc3c(/C=C(\O)c4ccccc4)ncnc32)C(O)C1O (centres undefined) | -32.8% | -13.9% | -0.35% | -27.3% |
| c1ccc(Oc2nc(-c3cccnc3)nc3ccccc23)cc1 | 10.6% | 57.3% (active) | 53.3% (active) | 1.32% |
| COc1ccc(CCNC(=O)CSc2nc3[nH]c(=O)cc(O)c3s2)cc1 | 17.6% | 60.7% (active) | 51.7% (active) | -3.78% |
| COc1cc(-c2cnc3c(NC=O)cc(-c4cccc(NC(C)=O)c4)cn23)cc(OC)c1OC | 62.9% (active) | 74.9% (active) | 71.5% (active) | -23.8% |
| CC(=O)Nc1cc(-c2ccccc2N(C)C)cn2c(-c3ccc(S(C)(=O)=O)cc3)cnc12 | 7.26% | 49.8% (active) | 36.5% | -14.6% |
| CC(C)(C)C(=O)N1CCN(c2ccc(NC(=O)c3ccc([N+](=O)[O-])o3)cc2)CC1 | 11.1% | 59.7% (active) | 68.6% (active) | -12.6% |
| O=C(CC1C(=O)NCCN1C(=S)Nc1ccccc1)Nc1ccc2c(c1)OCCO2 (centres undefined) | 10.3% | 53.8% (active) | 63.2% (active) | -25.2% |
| CC(C)C(=O)Nc1ccc(C(=O)CN2C(=O)NC3(CCOc4ccccc43)C2=O)cc1 (centres undefined) | 8.93% | 37.1% | 36.7% | 7.98% |
| CCCCCCCCn1c2c(c(=N)c3ccccc31)CCC2 | 78.5% (active) | 110% (active) | 92.8% (active) | 92.1% (active) |
| COc1ccc(NC(=O)CSc2sc3c(O)cc(=O)[nH]c3c2C#N)c(OC)c1 | 1.46% | 48.8% (active) | 47.3% (active) | 2.48% |
| O=C(NCCCc1ccccc1)c1cc([N+](=O)[O-])ccc1Cl | 23.3% | 71% (active) | 67.5% (active) | -15.8% |
| COc1cc([N+](=O)[O-])ccc1NC(=O)Cn1ccsc1=N | 4.07% | 59.9% (active) | 57.6% (active) | -3.33% |
| Cc1ccc(S(=O)(=O)Nc2ccc3c(c2)n(C)c(=O)n3C)cc1 | 40.1% (active) | 48.8% (active) | 38.3% | -96.8% |
| COCCn1c(SCC(=O)Nc2ccc(C(N)=O)cc2)nc2c([nH]c3ccccc32)c1=O | 24.6% | 64.9% (active) | 61.7% (active) | -64% |
| CCOc1ccccc1C(=O)Nc1cc2c(cc1N1CCCC1)n(CC)c(=O)n2CC | 52.6% (active) | 48.8% (active) | 53.5% (active) | 49.6% (active) |
| CC(=O)C1=C(c2cccc([N+](=O)[O-])c2)N(C(C)=O)n2c(C)nnc2S1 | 5.25% | 58.4% (active) | 50.3% (active) | -4.12% |
| COc1ccc(O)c(/C=N/Nc2nc(Nc3ccccc3)nc(-n3nc(C)cc3C)n2)c1 | 21.3% | -28.7% | -41.8% | -35.4% |
| COc1ccc(NC(=O)CN2C(=O)NC3(CCCC3)C2=O)cc1 | -8.92% | 51.2% (active) | 47.5% (active) | -17.1% |
